Data published in PubChem BioAssay (NCATS).
Results filed as inconclusive are left out. Calls of active or inactive are those of the source. Calls come from the whole dose curve; as a rule, active = well fitted curve in the direction sought with a large enough effect; inconclusive = small, poorly fitted or top-dose-only effect, or another doubt; inactive = no such curve, though single readings can be large; an effect the other way counts as inactive or inconclusive. Where a SMILES comes first, the peptide text is derived from it. [ ]: non-standard residue; d: D form. ξ: configuration not given here. ξTyr(βOH) = NC(C(=O)O)C(O)c1ccc(O)cc1

What was measured:
[1] = target: Glutathione peroxidase 1 (Homo sapiens) (UniProt P07203); experiment: Primary qHTS Assay for Inhibitors of Recombinant Selenoprotein Glutathione Peroxidase 1 (GPX1) (AID 1845191); note: nearly all actives have a fitted effect of over 65% in size
Glutathione peroxidase 1 (Homo sapiens), sequence (P07203 whole entry, looked up): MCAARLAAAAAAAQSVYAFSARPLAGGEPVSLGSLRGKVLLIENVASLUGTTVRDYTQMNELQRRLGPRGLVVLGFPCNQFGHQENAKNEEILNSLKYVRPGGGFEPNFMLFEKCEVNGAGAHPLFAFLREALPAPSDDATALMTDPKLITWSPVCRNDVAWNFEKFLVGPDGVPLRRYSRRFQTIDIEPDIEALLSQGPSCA
Outline: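 GR-coupled readout: NADPH consumption tracked by fluorescence, ex 340/em 450 nm, at t=0 and after 15 min at RT. Final mix 10 nM GPX1, 1 mM GSH, 0.5 mM CHP, 0.5 mM NADPH, 100 nM GR, 0.01% BSA, following 30 min enzyme–compound preincubation.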

[2] = target: Phospholipid hydroperoxide glutathione peroxidase GPX4 (Homo sapiens) (UniProt P36969); experiment: Primary qHTS Assay for Inhibitors of Recombinant Selenoprotein Glutathione Peroxidase 4 (GPX4) (AID 1845192); note: nearly all actives have a fitted effect of over 65% in size; for activity change, negative = inhibition: series mostly up to about 50 µM; % is set by controls: 0 for no effect and ±100 for the full control effect
Phospholipid hydroperoxide glutathione peroxidase GPX4 (Homo sapiens), sequence (P36969 whole entry, looked up): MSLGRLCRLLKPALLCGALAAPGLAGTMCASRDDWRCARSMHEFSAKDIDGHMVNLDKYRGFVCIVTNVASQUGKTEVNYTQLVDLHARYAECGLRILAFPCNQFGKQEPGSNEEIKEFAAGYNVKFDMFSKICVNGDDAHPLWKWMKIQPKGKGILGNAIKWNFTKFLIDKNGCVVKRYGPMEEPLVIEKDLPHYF
Outline: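 Steps: GPX4 plus compound, 30 min RT; add GR/GSH/NADPH master mix; start with cumene hydroperoxide; read 340/450 nm fluorescence at 0 and 15 min. Finals were 200 nM GPX4, 1 mM GSH, 0.5 mM CHP, 0.5 mM NADPH, 100 nM GR.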

[3] = target: Luciferin 4-monooxygenase (Photinus pyralis) (UniProt P08659); experiment: Primary firefly luciferase (FLuc) qHTS assay for identification of artifact compounds. (AID 1845220); note: nearly all actives have a fitted effect of over 60% in size; note: potency is the fitted concentration of half-maximal effect;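 for activity change, negative = inhibition: series mostly up to about 54 µM; plate controls were DMSO vehicle for no effect and no enzyme for full effect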
Outline: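 D-luciferin and ATP (10 uM each, final) in Tris acetate buffer pH 7.6 were incubated with compounds for 15 min at room temperature. The reaction was started with 10 nM Photinus pyralis luciferase and luminescence read after 5 min. Percent inhibition was fitted to a 4-parameter Hill equation.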

[4] = Primary fluorescence-based thiol-reactive (MSTI) qHTS assay for identification of artifact compounds. (AID 1845221); note: nearly all actives have a fitted effect of over 65% in size; note: potency is the fitted concentration of half-maximal effect;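 for activity change, negative = thiol reactive: series mostly up to about 54 µM; thiol-reactive compounds lower the probe fluorescence signal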
Outline: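 qHTS titration of compound; 4 uM MSTI, PBS pH 7.4, 2% DMSO; 1 h RT, dark; fluorescence 525/598 nm; normalized to Acetyl-MSTI and MSTI; 4-parameter Hill fit.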

COc1cc(C)c(C(=O)NC2C(C)OC(OC3CCC(C)C4C3C=C(C)C3/C(C)=C\CC/C(C)=C/C5(C)C=C(C(=O)O)C(C)CC56OC(=O)/C(=C(\O)C34C)C6=O)C(O)C2(C)O)c(O)c1 (centres undefined)
inactive: Potency [1] | Potency [2] | outcome [3] inactive [at 11.6 µM] | activity change, negative = thiol reactive [4] 188% [at 11.5 µM]

CCCC1=CC2=C(CO1)C(=O)C(C)(O)C(OC(=O)c1c(C)cc(OC)cc1O)C2 (centres undefined)
inactive: Potency [1] | Potency [2] | Potency [3] | Potency [4]

CC1CCC2(NC1)OC1C(O)C3C4CCC5CC(O[C@@H]6O[C@H](CO)[C@@H](O)[C@H](O)[C@H]6O[C@@H]6O[C@@H](C)[C@H](O)[C@@H](O)[C@H]6O)CCC5(C)C4CCC3(C)C1C2C (some centres undefined)
inactive: Potency [1] | Potency [2] | Potency [3] | Potency [4]

CC1(C)CC(NC(=O)C(=O)Nc2ccc(Cl)cc2)CC(C)(C)N1
inactive: Potency [1] | Potency [2] | Potency [3] | Potency [4]

C=CC(C)(O)C1CC2C3(C)CCCC(C)(C)C3C(O)C(O)C2(C)O1 (centres undefined)
inactive: Potency [1] | Potency [2] | Potency [3] | Potency [4]

C/C=C(/C)C(=O)OC1CC(C)(C)CC2C3=CCC4C5(C)CCC(OC6OC(C)C(OC7OC(C(=O)O)C(O)C(OC8OC(CO)C(O)C(O)C8OC8OC(CO)C(O)C(O)C8O)C7O)C(O)C6O)C(C)(C)C5CCC4(C)C3(C)C(OC(=O)/C=C/C=C/C=C/CCC)C(OC(C)=O)C12CO (centres undefined)
inactive: Potency [1] | Potency [2] | activity change, negative = inhibition [3] 1.89% [at 11.6 µM] | activity change, negative = thiol reactive [4] 260% [at 11.5 µM]

C[C@@H]1O[C@@H](O[C@H]2[C@H](O)[C@@H](O)[C@H](OC(=O)[C@]34CCC(C)(C)C[C@H]3C3=CCC5[C@@]6(C)CC[C@H](O[C@@H]7O[C@H](C(=O)O)[C@@H](O)[C@H](O)[C@H]7O)C(C)(C)C6CC[C@@]5(C)[C@]3(C)CC4)O[C@@H]2CO)[C@H](O)[C@H](O)[C@H]1O (some centres undefined)
inactive: Potency [1] | Potency [2] | activity change, negative = inhibition [3] -16.1% [at 11.6 µM] | activity change, negative = thiol reactive [4] 74.8% [at 11.5 µM]

COc1ccnc(CCc2nc3ncccc3[nH]2)c1
inactive: Potency [1] | Potency [2] | Potency [3] | Potency [4]

C=C1C(OC(C)=O)CCC2(C)CCC(C(C)(C)O)CC12 (centres undefined)
inactive: Potency [1] | Potency [2] | Potency [3] | Potency [4]

COc1cc(C2CC(=O)Nc3c2cc(Br)c2ccccc32)cc(OC)c1OC (centres undefined)
inactive: Potency [1] | Potency [2] | Potency [3] | Potency [4]

O=C(OCC1=CC(Cl)C(O)C(OC(=O)c2ccccc2)C1O)c1ccccc1 (centres undefined)
inactive: Potency [1] | Potency [2] | Potency [3] | Potency [4]

C[C@]1(OC(=O)/C=C/c2ccc(O)cc2)C[C@@H](O)[C@]2(O)C=CO[C@@H](O[C@@H]3O[C@H](CO)[C@@H](O)[C@H](O)[C@H]3O)C12 (some centres undefined)
inactive: Potency [1] | Potency [2] | Potency [3] | Potency [4]

CC(O)C/C=C/C=C/C(=O)OC1C=C2COC(=O)C2(O)C2(C)CCCC(C)(C)C12 (centres undefined)
inactive: Potency [1] | Potency [2] | Potency [3] | Potency [4]

COc1ccccc1N1CCN(CCCCNC(=O)c2ccc(-c3cscn3)cc2)CC1
inactive: Potency [1] | Potency [2] | Potency [3] | Potency [4]

CC1=CC(=O)C2C(C)(C)CCC[C@]2(C)[C@H]1CC[C@H](C)CC(=O)O (some centres undefined)
inactive: Potency [1] | Potency [2] | Potency [3] | Potency [4]

CC(C)C1NC(=O)CNC(=O)C2CCCN2C(=O)C(Cc2c[nH]c3ccccc23)NC(=O)CNC(=O)C(C(O)c2ccc(O)cc2)NC(=O)CNC1=O (centres undefined) (cyclo(G[ξTyr(βOH)]GWPGV); configuration not given here)
inactive: Potency [1] | Potency [2] | Potency [3] | Potency [4]

CC(C)=CCC[C@](C)(O[C@@H]1O[C@H](CO[C@@H]2O[C@@H](CO)[C@H](O)[C@H]2O)[C@@H](O)[C@H](O)[C@H]1O)[C@H]1CC[C@]2(C)[C@@H]1[C@H](O)C[C@@H]1[C@@]3(C)CC[C@H](O[C@@H]4O[C@H](CO)[C@@H](O)[C@H](O)[C@H]4O[C@@H]4O[C@H](CO)[C@@H](O)[C@H](O)[C@H]4O)C(C)(C)[C@@H]3CC[C@]12C
inactive: Potency [1] | Potency [2] | Potency [3] | Potency [4]

Cc1ccccc1-c1cc(N2CCN(C)CC2)ncc1N(C)C(=O)C(C)(C)c1cc(C(F)(F)F)cc(C(F)(F)F)c1
inactive: Potency [1] | Potency [2] | Potency [3] | Potency [4]

C[C@@H]1O[C@@H](O[C@H]2[C@H](Oc3cc(O)c(C(=O)CCc4ccc(O)cc4)c(O)c3)O[C@H](CO)[C@@H](O)[C@@H]2O)[C@H](O)[C@H](O)[C@H]1O
inactive: Potency [1] | Potency [2] | Potency [3] | Potency [4]

CC[C@H]1OC(=O)[C@H](C)[C@@H](O[C@H]2C[C@@](C)(OC)[C@@H](O)[C@H](C)O2)C(C)[C@@H](O[C@@H]2O[C@H](C)C[C@H](N(C)C)[C@H]2O)[C@](C)(O)C[C@@H](C)CN(C)[C@H](C)[C@@H](O)[C@]1(C)O (some centres undefined)
inactive: Potency [1] | Potency [2] | Potency [3] | Potency [4]

Cc1nnc(-c2sc(NC(=O)[C@H](C(C)C)n3c(=O)[nH]c4ccccc4c3=O)nc2C)o1
inactive: Potency [1] | Potency [2] | Potency [3] | Potency [4]

C#CCCCn1cc(-c2cccc3c2N[C@@H](C)CC(=O)N3)cn1
inactive: Potency [1] | Potency [2] | Potency [3] | Potency [4]

CC1(C)CC[C@]2(C(=O)O[C@@H]3O[C@H](CO)[C@@H](O)[C@H](O)[C@H]3O)CC[C@]3(C)C(=CCC4[C@@]5(C)CC[C@H](O[C@@H]6O[C@H](C(=O)O)[C@@H](O[C@@H]7O[C@H](CO)[C@@H](O)[C@H](O)[C@H]7O)[C@H](O)[C@H]6O[C@@H]6O[C@H](CO)[C@@H](O)[C@H](O)[C@H]6O)C(C)(C)C5CC[C@]43C)C2C1 (some centres undefined)
inactive: Potency [1] | Potency [2] | outcome [3] inactive [at 11.6 µM] | activity change, negative = thiol reactive [4] 240% [at 11.5 µM]

COc1cc(Cc2cnc(N)nc2N)c(C(C)C)cc1OC
inactive: Potency [1] | Potency [2] | Potency [3] | Potency [4]

O=C1C[C@@]2(C(=O)N1)C(=O)N(Cc1ccc(Br)cc1F)C(=O)c1cccn12
inactive: Potency [1] | Potency [2] | Potency [3] | Potency [4]

C/C=C1/C[N+](C)([O-])C2Cc3c([nH]c4ccccc34)C(=O)CC1C2C(=O)OC (centres undefined)
inactive: Potency [1] | Potency [2] | Potency [3] | Potency [4]

C[C@@H]1C(=O)O[C@H](C)[C@H]1C[C@@H](O)[C@](C)(O)[C@H]1CC[C@@]2(O)C3=CC(=O)[C@@H]4C[C@@H](O)[C@@H](O)C[C@]4(C)C3CC[C@]12C (some centres undefined)
inactive: Potency [1] | Potency [2] | Potency [3] | Potency [4]

CC(C)=CCC(O)[C@](C)(O)C1[C@H](O)C[C@@]2(C)C3CC=C4C(C[C@H](O)[C@@H](O[C@@H]5O[C@H](CO)[C@@H](O)[C@H](O)[C@H]5O)C4(C)C)[C@]3(C)C(=O)C[C@]12C (some centres undefined)
inactive: Potency [1] | Potency [2] | Potency [3] | Potency [4]

CC(C)C1(O)NC(=O)C(CC2(O)c3ccccc3N3C(=O)C(C)(C)NC32)n2c1nc1ccccc1c2=O (centres undefined)
inactive: Potency [1] | Potency [2] | Potency [3] | Potency [4]

O=C(OCC1OC(Oc2ccc(O)cc2COC(=O)C2(O)C(O)CCC(=O)C2OC(=O)C2C=CCC2)C(OC(=O)C2C=CCC2)C(O)C1O)C1C=CCC1 (centres undefined)
inactive: Potency [1] | Potency [2] | Potency [3] | Potency [4]

C=C1CC23CC(=O)C4C(CO)(CO)CCCC4(C)C2CCC1C3 (centres undefined)
inactive: Potency [1] | Potency [2] | Potency [3] | Potency [4]

c1ccc2c(Nc3nnc(-c4ccncc4)s3)cccc2c1
active: Potency [3] 7.57 µM
inactive: Potency [1] | Potency [2] | Potency [4]

C[C@@]1(C(=O)O)CCC[C@@]2(C)C3=CC[C@H]4C[C@@]3(CC[C@H]12)CC4(O)CO (some centres undefined)
inactive: Potency [1] | Potency [2] | Potency [3] | Potency [4]

COc1cc(Nc2nc3c(s2)CCCC3c2ccccc2)ccc1-n1cnc(C)c1 (centres undefined)
inactive: Potency [1] | Potency [2] | outcome [3] inactive [at 11.6 µM] | activity change, negative = thiol reactive [4] -6.96% [at 11.5 µM]

CNC(=O)c1ccc2c(c1)CCO[C@H]2CCN1CCN(c2ccc(C(N)=O)cc2)CC1
inactive: Potency [1] | Potency [2] | Potency [3] | Potency [4]

C/C=C/C=C/C=C/C(=O)O[C@@H]1C=C(CO)[C@](O)(CO)[C@@]2(C)CCCC(C)(C)[C@H]12
inactive: Potency [1] | Potency [2] | Potency [3] | Potency [4]

Fc1ccc(-c2c3cccc(C(F)(F)F)c3nn2Cc2ccc(F)cc2Cl)cc1
inactive: Potency [1] | Potency [2] | Potency [3] | Potency [4]

CC1CC2OCC3(O)CCC(O)C(C14CC(c1ccoc1)OC4=O)C23CO (centres undefined)
inactive: Potency [1] | Potency [2] | Potency [3]
active: Potency [4] 3.29 µM

CC(C)[C@@](O)(c1ccc2cc(OC(F)F)c(OC(F)F)cc2c1)c1cn[nH]n1
inactive: Potency [1] | Potency [2] | Potency [3] | Potency [4]

CC1(C)C=Cc2c(ccc3c2N=C2C(C)(C)[C@@H]4C[C@]56CCCN5C(=O)[C@@]4(C[C@]23O)NC6=O)O1
inactive: Potency [1] | Potency [2] | Potency [3] | Potency [4]

CC(C)[C@](O)(c1ccc2cc(OC(F)F)c(OC(F)F)cc2c1)c1cn[nH]n1
inactive: Potency [1] | Potency [2] | Potency [3] | Potency [4]

C=CC1(C)CC2CCC3C(C)(C(=O)O)CCCC3(C)C2=CC1=O (centres undefined)
inactive: Potency [1] | Potency [2] | Potency [3] | Potency [4]

C=C[C@]1(C)C[C@@H](OC(=O)CSC2C[C@H]3CC[C@@H](C2)N3C)[C@]2(C)[C@H](C)CC[C@]3(CCC(=O)[C@H]32)[C@@H](C)[C@@H]1O (some centres undefined)
inactive: Potency [1] | Potency [2] | Potency [3] | Potency [4]

Cc1c(-c2ccc3c(c2)OCO3)oc2ccc(C(O)C(C)O)cc12 (centres undefined)
active: Potency [3] 1.17 µM
inactive: Potency [1] | Potency [2] | Potency [4]

COc1cc(CO)cc(OC)c1O[C@@H]1O[C@H](CO)[C@@H](O)[C@H](O)[C@H]1O
inactive: Potency [1] | Potency [2] | Potency [3] | Potency [4]

CC(=O)OCC1OC(OC2COC(OC3COC(OC4C(OC5C(CO)OC(OC6CCC7(C)C(CCC8(C)C7CC=C7C9CC(C)(C)CCC9(C(=O)OC9OC(CO)C(O)C(O)C9OC9OCC(OC%10OCC(O)(CO)C%10O)C(O)C9O)C(O)CC78C)C6(C)C)C(O)C5O)OCC(O)C4O)C(O)C3O)C(O)C2O)C(OC(=O)/C=C/c2ccccc2)C(O)C1OC(C)=O (centres undefined)
inactive: Potency [1] | Potency [2] | activity change, negative = inhibition [3] 4.52% [at 6.45 µM] | activity change, negative = thiol reactive [4] 153% [at 6.41 µM]
